Shiga inhibitor: A qHTS for Small Molecule Inhibitors of Shiga Toxin. Vero cells, Shiga toxin protein synthesis inhibition reporter. inhibition, % at 38.7 µM. 290,000 compounds, 9.2% hits. AID 2315, 2010; in the data active = inhibition mostly above about 28%, no sharp cut-off; inactive = mostly below about 43%; note: 0% is about no effect
CHX counter: Cycloheximide Counterscreen for Small Molecule Inhibitors of Shiga Toxin; cell reporter, cycloheximide protein synthesis inhibition counterscreen; max response, %; 300,000 compounds, 12% hits; AID 2314, 2010; in the data active = max response mostly above about 13%, no sharp cut-off; inactive = mostly below about 14%; note: read at 38.3 µM for the half of the compounds with a filed dose; 0% is about no effect
MARV entry inh: qHTS for inhibitors of binding or entry into cells for Marburg Virus; Marburg virus pseudotyped entry inhibition, cell reporter; Potency, µM (series often up to 37.8 µM), without a hit: top-dose activity change, negative = inhibition, usual class: inhibitors; 300,000 compounds, 1.8% hits; calls by dose curve; tested in HEK293 cells; note: potency is the fitted concentration of half-maximal effect; % is set by controls: 0 for no effect and ±100 for the full control effect
Vaccinia mCherry: qHTS for Stage-Specific Inhibitors of Vaccinia Orthopoxvirus: mCherry Reporter Primary qHTS | Potency, µM (doses to about 36.5 µM), inactives show at the top dose activity change, negative = inhibition, most hits filed as inhibitors | 310,000 compounds, 0.63% hits | Vaccinia virus mCherry reporter infection, fluorescence; calls by dose curve; tested in A549 cells; note: potency is the fitted concentration of half-maximal effect; % is set by controls: 0 for no effect and ±100 for the full control effect; nearly all actives have a fitted effect of over 35% in size
LASV entry inh: qHTS for Inhibitors of binding or entry into cells for Lassa Virus. Lassa virus pseudotype entry inhibition, cell reporter. 300,000 compounds, 1.2% hits. Potency, µM (doses to about 37.9 µM), for the others: at the highest dose activity change, negative = inhibition, actives largely listed as inhibitors; calls by dose curve; tested in HEK293 cells; note: potency is the fitted concentration of half-maximal effect; % is set by controls: 0 for no effect and ±100 for the full control effect; nearly all actives have a fitted effect of over 50% in size
Vaccinia Venus: qHTS for Stage-Specific Inhibitors of Vaccinia Orthopoxvirus: Venus Reporter Primary qHTS; Vaccinia virus Venus reporter expression, fluorescence; 330,000 compounds, 0.46% hits; Potency, µM (highest dose often 36.5 µM), for inactives: at the top dose activity change, negative = inhibition, usual class: inhibitors; calls by dose curve; tested in A549 cells; note: potency is the fitted concentration of half-maximal effect; % is set by controls: 0 for no effect and ±100 for the full control effect; nearly all actives have a fitted effect of over 30% in size
Active calls of the source: *; [ ] = remark or other dose. The sample as a whole holds a higher share of hits than the screen did.

What do the screens show for `C=CC[C@@H]1C=C[C@@H](ON=C2[C@H]3CCn4c(=O)n(-c5ccccc5)c(=O)n4[C@@H]3[C@H](O)[C@@H]3O[C@H]23)[C@@H](CO)O1`?
MARV entry inh: -22%[14.2 µM]

Results for CCOc1cc(/C=N\NC(=O)c2ccc(NC(=O)C(C)(C)C)cc2)ccc1OC(=O)c1ccc(C)cc1 ?
Shiga inhibitor: -8; CHX counter: -3; MARV entry inh: 34%; Vaccinia mCherry: -13%; LASV entry inh: inconclusive; Vaccinia Venus: -6%

Results for COc1ccc(C(=O)N2c3ccccc3C(=O)OC2c2ccc3c(c2)OCO3)cc1 (stereo not given) ?
Shiga inhibitor: 28; CHX counter: 20*; MARV entry inh: -22%; Vaccinia mCherry: -23%; LASV entry inh: inconclusive; Vaccinia Venus: -16%

How did CC(=O)Nc1ccc(-c2csc(NCc3ccco3)n2)cc1 do in these assays?
Shiga inhibitor: 44*; CHX counter: 48*; MARV entry inh: inconclusive; Vaccinia mCherry: -25%; LASV entry inh: -16%; Vaccinia Venus: -15%

Results for COc1ccc(NC(=O)c2cccnn2)cc1 ?
Shiga inhibitor: 29*; CHX counter: 24*

What do the screens show for `COC(=O)c1cc(-c2ccc(Cl)cc2)n[nH]1`?
Shiga inhibitor: 47*; CHX counter: 38*

Results for Cn1c(CC(=O)Nc2ccccc2)nnc1SCC(=O)Nc1ccc(N2CCOCC2)cc1 ?
Shiga inhibitor: 29; CHX counter: 39*; MARV entry inh: 15%[46.1 µM]; Vaccinia mCherry: -6%; LASV entry inh: 7%[46.1 µM]; Vaccinia Venus: 7%

How did O=C(Nc1cccc(Cl)c1N1CCCC1)c1cc2ccccc2o1 do in these assays?
Shiga inhibitor: 29*; CHX counter: 28*; MARV entry inh: -5%; LASV entry inh: inconclusive; Vaccinia Venus: 18%

What do the screens show for `Clc1cccc(CN2CCSCC2)c1Cl`?
Shiga inhibitor: 11; CHX counter: 9; MARV entry inh: inconclusive; Vaccinia mCherry: -11%; LASV entry inh: 17%; Vaccinia Venus: -4%

Results for CN(Cc1ccccc1)C(=O)c1ccc2c(c1)OCCO2 ?
Shiga inhibitor: 15; CHX counter: 11; MARV entry inh: 4%; LASV entry inh: 17%; Vaccinia Venus: -2%

How did Cc1cccc(C)c1OCC(=O)Nc1nnc(C2CCCO2)s1 (stereo not given) do in these assays?
Shiga inhibitor: -4; CHX counter: -9; MARV entry inh: 4%; Vaccinia mCherry: -8%; LASV entry inh: inconclusive; Vaccinia Venus: -7%

Results for CC1(C)CC(=NOC(=O)c2ccccc2)CC(C)(C)N1 ?
Shiga inhibitor: -11; CHX counter: -2; MARV entry inh: 8%; Vaccinia mCherry: -3%; LASV entry inh: 5%; Vaccinia Venus: -10%

How did Cc1cc(C(=O)NNC(=O)Nc2ccccc2)no1 do in these assays?
Shiga inhibitor: 1; CHX counter: -1; MARV entry inh: -5%; Vaccinia mCherry: -12%; LASV entry inh: inconclusive; Vaccinia Venus: -11%

Results for Cc1ccc(Nc2nnc(SCC(=O)Nc3cccc(S(=O)(=O)N4CCCCC4)c3)s2)cc1 ?
Shiga inhibitor: 5; CHX counter: 53*; MARV entry inh: inconclusive; Vaccinia mCherry: inconclusive; LASV entry inh: inconclusive; Vaccinia Venus: inconclusive

How did O=C(CSc1n[nH]c(-c2cccnc2)n1)Nc1ccccc1[N+](=O)[O-] do in these assays?
Shiga inhibitor: 18; CHX counter: -3; MARV entry inh: -9%[46.1 µM]; Vaccinia mCherry: inactive; LASV entry inh: -2%[46.1 µM]; Vaccinia Venus: 3%

Results for COc1cccc(NC(=O)CSc2ncc3c(n2)-c2ccc(Cl)cc2N(C)S3(=O)=O)c1 ?
Vaccinia mCherry: -13%; LASV entry inh: 6%[46.1 µM]; Vaccinia Venus: -15%

Results for CCCCNC(=O)c1ccc2c(c1)ncn2-c1cc(OC)ccc1OC ?
Vaccinia mCherry: inactive; LASV entry inh: 24%[46.1 µM]; Vaccinia Venus: -11%

Results for O=C(O)c1ccc(N2CC3CC(C2)c2cccc(=O)n2C3)c(NC(=S)Nc2ccc(Cl)cc2Cl)c1 (stereo not given) ?
Shiga inhibitor: 4; CHX counter: 22; MARV entry inh: 0%[46.1 µM]; Vaccinia mCherry: inactive; LASV entry inh: 1%[46.1 µM]; Vaccinia Venus: -10%

What do the screens show for `O=C(CC1C(=O)NCCN1C/C=C/c1ccccc1)NCCCC1CCCC1` (stereo not given)?
Shiga inhibitor: 75*; CHX counter: 37*; MARV entry inh: 3%[46.1 µM]; Vaccinia mCherry: -11%; LASV entry inh: -1%[46.1 µM]; Vaccinia Venus: -10%

Results for COc1ccccc1-n1nnnc1SCc1ccccc1 ?
Shiga inhibitor: 5; CHX counter: -2; MARV entry inh: -6%; LASV entry inh: inconclusive; Vaccinia Venus: -22%

How did CC(=O)Nc1nc2ccc(Br)cc2s1 do in these assays?
Shiga inhibitor: 40; CHX counter: 21*; MARV entry inh: inconclusive; Vaccinia mCherry: inactive; LASV entry inh: -26%; Vaccinia Venus: -26%

How did COC(=O)COc1cccc(NC(=O)c2ccc(C)cc2)c1 do in these assays?
Shiga inhibitor: 22; CHX counter: -2; MARV entry inh: 13%; LASV entry inh: -18%

How did CN(C)c1ccc(N=Nc2ccccc2C(=O)OCC(=O)Nc2ccccc2C(F)(F)F)cc1 do in these assays?
Shiga inhibitor: 56*; CHX counter: 37*; MARV entry inh: 18%[46.1 µM]; Vaccinia mCherry: -27%; LASV entry inh: 6%[46.1 µM]; Vaccinia Venus: -16%

Results for CCC(Sc1nc2ccccc2o1)C(=O)O (stereo not given) ?
Shiga inhibitor: 30; CHX counter: 15; MARV entry inh: 3%[46.1 µM]; Vaccinia mCherry: inactive; LASV entry inh: 11%[46.1 µM]; Vaccinia Venus: -10%

What do the screens show for `Cc1ccc(NC(=O)c2nsc(Cl)c2Cl)cc1`?
Shiga inhibitor: 70*; CHX counter: 56*

How did CCOc1ccc(C(=O)Nc2ccc3nn(-c4ccc(OC)c(Cl)c4)nc3c2)cc1 do in these assays?
Vaccinia mCherry: -2%; LASV entry inh: 7%[46.1 µM]; Vaccinia Venus: -5%

What do the screens show for `Cc1[nH]n(-c2ccccc2)c(=O)c1N=Nc1nccs1`?
Shiga inhibitor: 26; CHX counter: 14*; MARV entry inh: inconclusive; LASV entry inh: inconclusive

How did CCOC(=O)N/N=C(/C)c1ccc(N2C(=O)C3CCCCC3C2=O)cc1 (stereo not given) do in these assays?
Shiga inhibitor: 6; CHX counter: 7; MARV entry inh: 4%; LASV entry inh: inconclusive

What do the screens show for `CCn1nccc1C(=O)Nc1nccs1`?
Shiga inhibitor: 5; CHX counter: 4; MARV entry inh: 1%; Vaccinia mCherry: -15%; LASV entry inh: 5%; Vaccinia Venus: -8%

How did Cn1nnnc1SCC(=O)Nc1ccc2c(c1)OCCO2 do in these assays?
Shiga inhibitor: 81*; CHX counter: 33*; Vaccinia mCherry: inactive; Vaccinia Venus: -7%

What do the screens show for `COc1ccc(-c2ccc([C@H]3[C@@H]4C=CCC[C@@]4(C)C(=O)N3Cc3ccccc3)c(F)c2)cc1OC`?
Shiga inhibitor: 36; CHX counter: 37*; Vaccinia mCherry: inconclusive; Vaccinia Venus: inconclusive

How did CCCCCC(=O)N/N=C/c1ccc([N+](=O)[O-])o1 do in these assays?
Shiga inhibitor: 28; CHX counter: 9; MARV entry inh: inconclusive; LASV entry inh: inconclusive

Bioassay records (PubChem BioAssay)
